The supplement of paper PMC10849652
Of roughly 7,900 targets only a part is listed; those with a hit were picked by preference. About 0.6% of all pairs of compound and target were hits.

Compound: CC[C@H](C)N1C=C(C2=C(C=C(C=C21)C3=CN=C(C=C3)N4CCNCC4)C(=O)NCC5=C(C=C(NC5=O)C)C)C
Assay: log2 fold change, soluble protein after heating vs DMSO (PISA); higher = thermal stabilisation; K562 cells, 10 uM, 30 min; active = over 0.2 and 3.5 SD of the protein, either way, in both replicates (recomputed)
Method in brief: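 Soluble protein was defined as the supernatant after 21,000xg for 90 min. It came from K562 cells at 2×10^6 cells/mL given 10 μM compound for 30 min, heated in aliquots for 3 min across 48°C-58°C, pooled, and extracted in PBS with 0.5% NP-40 at 4°C, and was quantified by TMTpro 16plex LC-MS/MS with equalised channel sums. Thermal stability against control samples, from duplicates, is reported as log2 fold change.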

UniProt Q9BSU3, sequence (Q9BSU3 whole entry, looked up): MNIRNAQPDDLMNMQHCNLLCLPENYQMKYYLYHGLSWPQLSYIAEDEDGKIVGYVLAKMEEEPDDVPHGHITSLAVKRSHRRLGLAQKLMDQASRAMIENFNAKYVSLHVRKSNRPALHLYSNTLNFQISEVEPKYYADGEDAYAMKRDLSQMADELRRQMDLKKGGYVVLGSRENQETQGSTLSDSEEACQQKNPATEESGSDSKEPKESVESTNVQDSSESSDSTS
UniProt Q86VX9, sequence (Q86VX9 whole entry, looked up): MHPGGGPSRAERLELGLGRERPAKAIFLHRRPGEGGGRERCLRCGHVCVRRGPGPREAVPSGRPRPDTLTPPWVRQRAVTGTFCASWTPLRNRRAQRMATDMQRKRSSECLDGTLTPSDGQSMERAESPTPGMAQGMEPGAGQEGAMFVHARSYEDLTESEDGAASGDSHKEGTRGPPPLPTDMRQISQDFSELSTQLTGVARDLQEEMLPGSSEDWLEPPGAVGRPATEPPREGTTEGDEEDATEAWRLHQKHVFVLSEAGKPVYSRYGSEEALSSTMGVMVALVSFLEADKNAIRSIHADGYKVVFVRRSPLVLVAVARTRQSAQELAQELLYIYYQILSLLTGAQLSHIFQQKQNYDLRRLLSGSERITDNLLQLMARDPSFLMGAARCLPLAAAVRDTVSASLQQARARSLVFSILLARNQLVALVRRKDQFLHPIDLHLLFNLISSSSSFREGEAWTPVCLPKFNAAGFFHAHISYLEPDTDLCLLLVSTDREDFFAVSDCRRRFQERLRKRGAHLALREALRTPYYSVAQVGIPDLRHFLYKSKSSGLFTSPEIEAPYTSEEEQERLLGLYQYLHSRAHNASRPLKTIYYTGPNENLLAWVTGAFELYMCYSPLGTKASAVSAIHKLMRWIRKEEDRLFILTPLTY
UniProt Q9HCD5, sequence (Q9HCD5 whole entry, looked up): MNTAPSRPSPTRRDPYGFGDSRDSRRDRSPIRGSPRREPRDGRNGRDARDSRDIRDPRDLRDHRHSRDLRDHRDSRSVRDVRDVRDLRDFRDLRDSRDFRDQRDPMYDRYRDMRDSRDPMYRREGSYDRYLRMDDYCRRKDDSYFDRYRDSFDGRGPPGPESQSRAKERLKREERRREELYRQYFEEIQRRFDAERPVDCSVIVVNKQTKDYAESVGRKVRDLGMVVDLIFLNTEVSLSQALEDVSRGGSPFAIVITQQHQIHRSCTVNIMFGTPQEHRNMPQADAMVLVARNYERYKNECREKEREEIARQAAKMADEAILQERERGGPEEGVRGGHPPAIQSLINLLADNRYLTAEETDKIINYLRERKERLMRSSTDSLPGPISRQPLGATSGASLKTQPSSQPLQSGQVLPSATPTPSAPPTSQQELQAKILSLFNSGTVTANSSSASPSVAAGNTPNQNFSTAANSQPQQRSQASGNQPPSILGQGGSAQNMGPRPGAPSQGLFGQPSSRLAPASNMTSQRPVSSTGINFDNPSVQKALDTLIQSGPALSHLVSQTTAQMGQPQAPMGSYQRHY
UniProt Q69YL0, sequence (Q69YL0 whole entry, looked up): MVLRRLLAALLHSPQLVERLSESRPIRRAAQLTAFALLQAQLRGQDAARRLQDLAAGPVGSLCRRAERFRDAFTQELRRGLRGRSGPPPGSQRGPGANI
UniProt Q8NI08, sequence (Q8NI08 whole entry, looked up): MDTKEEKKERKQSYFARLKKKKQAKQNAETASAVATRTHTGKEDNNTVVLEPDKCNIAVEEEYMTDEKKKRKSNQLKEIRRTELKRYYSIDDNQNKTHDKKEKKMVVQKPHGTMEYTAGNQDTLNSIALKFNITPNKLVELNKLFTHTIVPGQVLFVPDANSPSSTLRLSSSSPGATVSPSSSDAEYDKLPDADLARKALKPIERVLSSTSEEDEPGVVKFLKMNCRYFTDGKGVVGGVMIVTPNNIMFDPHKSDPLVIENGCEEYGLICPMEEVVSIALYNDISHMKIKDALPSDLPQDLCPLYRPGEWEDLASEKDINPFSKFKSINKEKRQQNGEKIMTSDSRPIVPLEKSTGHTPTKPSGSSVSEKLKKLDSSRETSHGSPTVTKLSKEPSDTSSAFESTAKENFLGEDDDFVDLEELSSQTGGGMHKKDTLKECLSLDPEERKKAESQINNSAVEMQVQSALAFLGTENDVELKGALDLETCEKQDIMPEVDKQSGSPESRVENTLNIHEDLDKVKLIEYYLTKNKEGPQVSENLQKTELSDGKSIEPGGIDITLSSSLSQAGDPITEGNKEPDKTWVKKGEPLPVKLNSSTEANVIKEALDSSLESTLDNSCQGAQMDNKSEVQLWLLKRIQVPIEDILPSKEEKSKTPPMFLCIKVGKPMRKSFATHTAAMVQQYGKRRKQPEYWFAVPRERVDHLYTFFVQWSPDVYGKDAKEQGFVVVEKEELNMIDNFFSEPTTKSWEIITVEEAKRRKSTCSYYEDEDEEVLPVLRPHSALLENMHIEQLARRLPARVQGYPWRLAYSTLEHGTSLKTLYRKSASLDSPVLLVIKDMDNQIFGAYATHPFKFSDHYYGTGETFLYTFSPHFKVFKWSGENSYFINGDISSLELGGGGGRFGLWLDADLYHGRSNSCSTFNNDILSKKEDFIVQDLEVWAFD
UniProt P0C024, sequence (P0C024 whole entry, looked up): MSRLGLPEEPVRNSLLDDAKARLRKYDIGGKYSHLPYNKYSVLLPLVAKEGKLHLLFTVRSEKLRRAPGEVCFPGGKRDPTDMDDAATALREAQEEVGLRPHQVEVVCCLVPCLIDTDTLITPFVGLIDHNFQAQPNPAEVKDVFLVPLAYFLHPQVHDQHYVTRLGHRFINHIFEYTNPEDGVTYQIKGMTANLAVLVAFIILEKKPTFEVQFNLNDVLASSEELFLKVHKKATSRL
UniProt P25208, sequence (P25208 whole entry, looked up): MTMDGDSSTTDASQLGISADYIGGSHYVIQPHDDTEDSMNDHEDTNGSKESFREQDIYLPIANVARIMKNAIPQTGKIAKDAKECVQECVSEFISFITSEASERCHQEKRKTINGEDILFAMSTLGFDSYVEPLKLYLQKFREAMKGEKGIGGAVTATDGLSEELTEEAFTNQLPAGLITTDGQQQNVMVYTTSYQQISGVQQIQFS
UniProt P51956, sequence (P51956 whole entry, looked up): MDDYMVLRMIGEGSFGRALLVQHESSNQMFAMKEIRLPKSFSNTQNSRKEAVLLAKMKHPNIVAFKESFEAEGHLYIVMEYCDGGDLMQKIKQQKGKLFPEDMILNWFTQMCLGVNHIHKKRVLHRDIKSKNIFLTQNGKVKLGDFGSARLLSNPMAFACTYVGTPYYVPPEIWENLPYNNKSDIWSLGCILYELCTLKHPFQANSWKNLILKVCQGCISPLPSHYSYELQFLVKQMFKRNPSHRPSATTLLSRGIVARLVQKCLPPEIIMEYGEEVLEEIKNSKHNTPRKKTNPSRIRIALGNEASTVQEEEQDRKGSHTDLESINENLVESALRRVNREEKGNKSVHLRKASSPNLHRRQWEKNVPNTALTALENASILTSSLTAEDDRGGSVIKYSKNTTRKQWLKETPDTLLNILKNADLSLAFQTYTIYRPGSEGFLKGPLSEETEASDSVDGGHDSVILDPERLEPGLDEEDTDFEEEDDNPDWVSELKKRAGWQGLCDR
UniProt Q9H019, sequence (Q9H019 whole entry, looked up): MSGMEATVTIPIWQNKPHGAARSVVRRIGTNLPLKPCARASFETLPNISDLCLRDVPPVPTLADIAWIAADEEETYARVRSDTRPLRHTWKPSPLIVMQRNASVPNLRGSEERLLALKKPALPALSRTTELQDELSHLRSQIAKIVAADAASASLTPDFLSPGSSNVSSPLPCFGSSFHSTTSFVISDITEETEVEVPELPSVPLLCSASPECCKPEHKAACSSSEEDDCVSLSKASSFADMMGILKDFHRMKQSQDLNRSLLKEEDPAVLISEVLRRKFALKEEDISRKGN
UniProt Q9H4L5, sequence (Q9H4L5 whole entry, looked up): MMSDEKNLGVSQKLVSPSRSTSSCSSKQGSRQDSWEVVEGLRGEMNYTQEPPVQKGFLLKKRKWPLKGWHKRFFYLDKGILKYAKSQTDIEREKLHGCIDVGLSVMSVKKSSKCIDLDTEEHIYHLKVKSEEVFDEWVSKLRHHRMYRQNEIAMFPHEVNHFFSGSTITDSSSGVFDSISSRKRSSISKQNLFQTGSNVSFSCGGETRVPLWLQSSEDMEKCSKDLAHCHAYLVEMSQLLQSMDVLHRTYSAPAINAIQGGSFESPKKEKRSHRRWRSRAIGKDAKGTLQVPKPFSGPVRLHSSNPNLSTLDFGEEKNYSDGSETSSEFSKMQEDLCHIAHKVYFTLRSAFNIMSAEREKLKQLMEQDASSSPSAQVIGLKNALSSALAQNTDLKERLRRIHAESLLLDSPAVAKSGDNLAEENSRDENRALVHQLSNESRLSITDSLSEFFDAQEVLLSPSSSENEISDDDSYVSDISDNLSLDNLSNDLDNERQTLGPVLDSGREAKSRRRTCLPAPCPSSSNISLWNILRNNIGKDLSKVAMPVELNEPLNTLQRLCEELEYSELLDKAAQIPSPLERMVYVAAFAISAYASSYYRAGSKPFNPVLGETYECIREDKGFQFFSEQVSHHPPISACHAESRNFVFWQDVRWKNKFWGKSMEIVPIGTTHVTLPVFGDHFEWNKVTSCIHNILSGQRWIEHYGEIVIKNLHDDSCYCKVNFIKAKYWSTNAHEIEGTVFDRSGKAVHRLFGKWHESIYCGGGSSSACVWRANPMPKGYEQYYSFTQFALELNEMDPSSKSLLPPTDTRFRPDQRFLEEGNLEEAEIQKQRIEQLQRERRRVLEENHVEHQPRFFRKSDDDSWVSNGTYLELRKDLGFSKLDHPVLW
UniProt Q9UH92, sequence (Q9UH92 whole entry, looked up): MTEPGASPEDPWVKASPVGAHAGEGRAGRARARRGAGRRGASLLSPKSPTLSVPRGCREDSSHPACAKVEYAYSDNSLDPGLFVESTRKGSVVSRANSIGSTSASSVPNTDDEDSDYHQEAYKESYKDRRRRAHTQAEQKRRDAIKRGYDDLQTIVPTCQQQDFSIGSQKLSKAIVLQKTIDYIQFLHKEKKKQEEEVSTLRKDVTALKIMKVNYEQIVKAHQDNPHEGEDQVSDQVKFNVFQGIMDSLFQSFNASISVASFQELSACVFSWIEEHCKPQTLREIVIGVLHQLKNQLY

log2 fold change, inactive:
NFYB (UniProt P25208) -0.029
NPM3 (UniProt O75607) -0.099
MTFR1L (UniProt Q9H019) 0.036
NA, A0A2R8Y3M9 0.014
NME2P1 (UniProt O60361) -0.177
MON1A (UniProt Q86VX9) -0.141
NCOA7 (UniProt Q8NI08) 0.124
NCK1 (UniProt P16333) 0.109
NAT14 (UniProt Q8WUY8) 0.063
NUMBL (UniProt Q9Y6R0) 0.073
NDFIP1 (UniProt Q9BT67) -0.2
NA isoform 3 (UniProt Q4G0T1) 0.026
PACS1 (UniProt Q6VY07) 0.208
NPC1 (UniProt O15118) -0.031
MRPS21 (UniProt P82921) 0.063
MRPS16 (UniProt Q9Y3D3) 0.018
NOP58 (UniProt Q9Y2X3) 0.057
MYLK (UniProt Q15746) -0.172
MLX (UniProt Q9UH92) -0.007
OSBPL3 (UniProt Q9H4L5) -0.126
NUDT7 (UniProt P0C024) 0.187
OPHN1 (UniProt O60890) -0.016
MTHFD1, A0A384N5Y3 0.065
NAA11 (UniProt Q9BSU3) 0.044
NECTIN2 isoform 2 (UniProt Q92692) 0.106
MRPL46 (UniProt Q9H2W6) 0.034
MRPS33 (UniProt Q9Y291) 0.057
MT-ND1 (UniProt P03886) 0.035
NCBP2AS2 (UniProt Q69YL0) -0.1
NCOA5 (UniProt Q9HCD5) -0.019
MRFAP1 (UniProt Q9Y605) 0
ORC5 (UniProt O43913) 0.074
NEK3 (UniProt P51956) 0.167
